Measured values from PubChem BioAssay (NCI).
This is part of a sample that, as a whole, favours compounds with a hit. Of some 79,000 tested, about 15% had one in any assay. No stated cut-off is given here; in the data, active means growth inhibition above about 70%; inactive means the rest.

Key:
[1] = NCI Yeast Anticancer Drug Screen. Data for the rad50 strain (AID 155);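 further: 0% = growth of vehicle-only cultures of the same strain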; details: S. cerevisiae rad50 strain growth inhibition; at 50.0 µM; stronger effect = higher value
In short: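 Relative growth inhibition (compound vs vehicle) was measured in yeast with a defined repair-gene alteration.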

[2] = NCI Yeast Anticancer Drug Screen. Data for the mec2-1 strain (AID 157); details: S. cerevisiae mec2-1 strain, at 50.0 µM, stronger effect = higher value
In short: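 Cells of the genetically defined mec2-1 yeast strain are incubated with test compound. Inhibition of growth is calculated against vehicle-treated controls.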

[3] = NCI Yeast Anticancer Drug Screen. Data for the sgs1 mgt1 strain (AID 161);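 further: 0% = growth of cultures given vehicle only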; details: S. cerevisiae sgs1 mgt1 strain, at 50.0 µM, stronger effect = higher value
In short: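 Read-out: growth inhibition vs vehicle controls. Cells: mutant yeast strain deficient in DNA damage repair.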

[4] = NCI Yeast Anticancer Drug Screen. Data for the cln2 rad14 strain (AID 165);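 further: 0% = growth equal to vehicle treated cultures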; details: S. cerevisiae cln2 rad14 strain, at 50.0 µM, stronger effect = higher value
In short: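 The screen exposed genetically defined yeast (cln2 rad14) to test compounds and scored growth inhibition relative to vehicle-treated controls.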

[5] = NCI Yeast Anticancer Drug Screen. Data for the bub3 strain (AID 167); details: S. cerevisiae bub3 mutant strain, at 50.0 µM, stronger effect = higher value
In short: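 Screening used yeast with an engineered genetic alteration affecting cell cycle control. Compound-exposed cultures were compared with vehicle cultures, and reduced growth was taken as inhibition.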

[6] = NCI Yeast Anticancer Drug Screen. Data for the mlh1 rad18 strain (AID 175); details: S. cerevisiae mlh1 rad18 strain growth inhibition; at 50.0 µM; stronger effect = higher value
In short: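 Compound-treated yeast growth, normalised to vehicle controls. Strain bears defined DNA repair mutations.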

Measured: growth inhibition

N#Cc1ccc2c(c1)Sc1ccccc1N2
inactive: [1] 7.5% | [2] 3.05% | [3] -2.9% | [4] -43.4% | [5] -31% | [6] 21.7%

O=C(/C=C/c1ccc(Cl)cc1)c1cccs1
inactive: [1] -2.85% | [2] -14.3% | [3] 36.6% | [4] 1.25% | [5] 9.55% | [6] -7.75%

CN[C@H]1CCc2cc(OC)c(OC)c(OC)c2-c2ccc(O)c(=O)cc21
inactive: [1] 23.8% | [2] -9.45% | [3] 24.8% | [4] -43.5% | [5] 0.3% | [6] 29.7%

CC1(C)OC2C(=O)OC(COCc3ccccc3)C2O1 (stereo unspecified)
inactive: [1] 16.7% | [2] 2.2% | [3] 4.25% | [4] 11.1% | [5] 8.5% | [6] 34%

Cc1cc(S(=O)(=O)Nc2nc(N)nc(N3CCCCC3)n2)c(S)cc1Cl
inactive: [1] -0.3% | [2] -11.7% | [3] -13% | [4] -7.15% | [5] -5.2% | [6] 5.35%

CCC(=O)O[C@@H]1C2C(OC(C)=O)C34COC(C)([C@@H]3C3C(C[C@]3(C)OC(C)=O)[C@@H](OC(=O)c3ccccc3)C4=O)[C@H](OC(C)=O)[C@@]2(OC(C)=O)C[C@@H]1C (stereo partly specified)
inactive: [1] 4.2% | [2] -6.65% | [3] 4.85% | [4] 0.45% | [5] 9.95% | [6] 4.35%

O=[N+]([O-])c1ccc(-c2csc3nc(-c4ccccc4)nn23)cc1
inactive: [1] -0.5% | [2] -31.2% | [3] -29.9% | [4] 10.4% | [5] -28.2% | [6] -23.2%

Cn1c2ccc(Br)cc2c2cc(Br)cc([N+](=O)[O-])c21
inactive: [1] 6.55% | [2] 5.05% | [3] 14.9% | [4] -4.95% | [5] -2.05% | [6] 15.3%

COc1ccc(NC(=O)CC(=O)N/N=C(/C)c2cc3cc(N=Nc4ccccc4Cl)ccc3oc2=O)cc1
inactive: [1] 11.3% | [2] 14.2% | [3] 24.1% | [4] 34% | [5] -11.8% | [6] -10.2%

CC(C)(C)C1=CC(=C(c2ccc(-c3c4nc(c(-c5ccc(C(=C6C=C(C(C)(C)C)C(=O)C(C(C)(C)C)=C6)c6cc(C(C)(C)C)c(O)c(C(C)(C)C)c6)cc5)c5ccc([nH]5)c(-c5ccc(C(=C6C=C(C(C)(C)C)C(=O)C(C(C)(C)C)=C6)c6cc(C(C)(C)C)c(O)c(C(C)(C)C)c6)cc5)c5nc(c(-c6ccc(C(=C7C=C(C(C)(C)C)C(=O)C(C(C)(C)C)=C7)c7cc(C(C)(C)C)c(O)c(C(C)(C)C)c7)cc6)c6ccc3[nH]6)C=C5)C=C4)cc2)c2cc(C(C)(C)C)c(O)c(C(C)(C)C)c2)C=C(C(C)(C)C)C1=O
inactive: [1] 4.7% | [2] 2.6% | [3] -1.75% | [4] -38.6% | [5] -3.9% | [6] 14.4%

Cc1cccc(C(=O)O)c1-c1c(C)cccc1C(=O)O
inactive: [1] 13.3% | [2] -5.95% | [3] -6.8% | [4] 3.05% | [5] 0.8% | [6] 12.9%

CCOC(=O)N1C=NC23C(c4ccccc4)C(c4ccccc4)C12C(=O)N(C)C(=O)N3C (stereo unspecified)
inactive: [1] -1.55% | [2] -9.2% | [3] 0.7% | [4] -26.8% | [5] -8.35% | [6] -30.9%

CC/C(=C\c1ccc(OC)cc1)c1ccc(OC)cc1
inactive: [1] -16.1% | [2] -31.1% | [3] 7.05% | [4] 4.75% | [5] 1.75% | [6] -5.05%

CCc1nc2ccccc2cc1C
inactive: [1] 5.5% | [2] -4.55% | [3] 3.5% | [4] -19.6% | [5] 1.1% | [6] 2.6%

CN(C)C(=O)CCCC(=O)c1cccc([N+](=O)[O-])c1
inactive: [1] 9.55% | [2] 3.5% | [3] 3.7% | [4] 10.6% | [5] 16% | [6] -13.3%

O=C1CCNC/C1=C\c1ccccc1
inactive: [1] 6.25% | [2] -14.3% | [3] 8.9% | [4] 13.4% | [5] -19.2% | [6] 6.55%

O=C(O)CCC(=O)CC1CCCCC1
inactive: [1] 36.3% | [2] 15.9% | [3] 10.2% | [4] 39.1% | [5] -8.45% | [6] 28.2%

CCC(CC)NCCCNc1cc(OC)cc2cccnc12
inactive: [1] 20.8% | [2] 33.6% | [3] 53.8% | [4] 4.65% | [5] 30.9% | [6] 48.6%

N#Cc1c(=O)[nH]c(=O)n2c1[nH]c1ccccc12
inactive: [1] 14.7% | [2] 19.3% | [3] 11.9% | [4] -32.4% | [5] 12.1% | [6] 8.15%

NC(N)=N/N=C(\c1nc2ccc([N+](=O)[O-])cc2[nH]c1=O)C(O)c1ccc([N+](=O)[O-])cc1 (stereo unspecified)
inactive: [1] -16% | [2] -24.9% | [3] -16.6% | [4] -24.1% | [5] -6.7% | [6] 1.85%

Oc1ccc2ccccc2c1/C=N\Sc1ccc(Cl)cc1
inactive: [1] 49% | [2] 34.7% | [3] 64.1% | [4] 28.8% | [5] 32.2% | [6] 49%

CNC(=S)N/N=C/c1nc2ccccc2c(=O)n1-c1ccc(Cl)cc1
inactive: [1] 19.6% | [2] 0.75% | [3] 36.6% | [4] 2.55% | [5] -2.5% | [6] 10.2%

CC(=O)C1=C(C)Cn2c(=O)c3ccccc3c(=O)n2C1
inactive: [1] -4.7% | [2] -18.5% | [3] -10.7% | [4] 10% | [5] -15.7% | [6] -0.05%

Nc1nc(N)c(NC(=O)CCCO)c(=O)[nH]1
inactive: [1] -3.95% | [2] -2.35% | [3] -13.3% | [4] 6.8% | [5] -23.8% | [6] -53%

Cc1ccc(N=C(Nc2ccc(C)cc2)C(c2ccccc2)c2ccccc2)cc1
inactive: [1] 12% | [2] -1.85% | [3] 5.9% | [4] 7.65% | [5] 6.5% | [6] 30.6%

CCOC1OC(C2COC(=S)O2)C(O)C1O (stereo unspecified)
inactive: [1] 9.35% | [2] -2.15% | [3] 7.85% | [4] -4.1% | [5] -0.15% | [6] 13.6%

CC(C)(C)NC(=O)Oc1ccc2ccccc2c1
inactive: [1] 1.75% | [2] -14.6% | [3] -6% | [4] -84.9% | [5] 10.3% | [6] -15.7%

C[N+]1(C)CCCC(CN2c3ccccc3Sc3ccccc32)C1 (stereo unspecified)
inactive: [1] 10.8% | [2] -3.85% | [3] 7.85% | [4] -13.4% | [5] 5.9% | [6] 15.4%

COc1cccc(C2c3cc4c(cc3OC(N3CCCC3)C2C)OCO4)c1OC (stereo unspecified)
inactive: [1] 24.8% | [2] 17.6% | [3] -9.65% | [4] 1% | [5] 11.4% | [6] 29.9%

CC1=C(C)CC2C(=O)c3c(O)ccc(O)c3C(=O)C2C1 (stereo unspecified)
inactive: [1] 28.9% | [2] 44.9% | [3] 52% | [4] 4.15% | [5] 39.9% | [6] 50.1%

N#CC(C(=O)O)=C1CCCCCC1
inactive: [1] 2.4% | [2] -1% | [3] 3.7% | [4] -1.8% | [5] 5.5% | [6] -0.8%

CN(C)/C(N)=N/S(=O)(=O)c1ccc(C#N)cc1
inactive: [1] 5% | [2] 2.85% | [3] -0.25% | [4] 6.1% | [5] 4.7% | [6] 2.45%

CSc1n[nH]c(SC)n1
inactive: [1] -4.3% | [2] -15.2% | [3] -4.15% | [4] 4.65% | [5] -11.2% | [6] -5.9%

CCN(CC)CCNc1ccc(N)c2sc3ccccc3c(=O)c12
inactive: [1] 8.45% | [2] 3.8% | [3] -18.7% | [4] -8.25% | [5] -37.6% | [6] -29.1%

CCOC(=O)c1nc2ccccc2nc1Nc1ccc(OC)c(OC)c1
inactive: [1] -30.2% | [2] -31.5% | [3] -15.9% | [4] -15.6% | [5] -16.6% | [6] -19.3%

CCCC(=O)Nc1cc(C(=O)N2C[C@@H]3C[C@]34C2=CC(=O)c2[nH]cc(C)c24)n(COC)c1
inactive: [1] 26.5% | [2] 10.5% | [3] 30.6% | [4] 10.1% | [5] 8.9% | [6] 47.4%
